From PubChem BioAssay (NCI) come the findings set out here.

Compounds without any hit were thinned out: in the full panel of roughly 83,000, 20% have a hit.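 A percent growth of 40 corresponds to 60% growth inhibition; 0 means no net growth; -100 means all cells died. Active threshold: below 10.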 Unmarked numbers belong to inactive results. Activity calls are given as the source filed them.

Test systems include T-47D breast; BT-549 breast; MDA-MB-435 melanoma; SW-620 colon; MCF7 breast; HCT-116 colon; HCC-2998 colon; KM12 colon.
Assay in all cases: NCI-60 one-dose screen, 48 h (100 = growth as untreated, 0 = no growth, -100 = all killed)
Holding throughout (conditions): 10 µM unless noted

Take `CN1CCN(c2ccc3nc4c(nc3c2C(F)(F)F)C(=O)c2ncccc2C4=O)CC1`: the growth with T-47D breast was -28.4% (active); in the assay on BT-549 breast, -97% (active); in the assay with MDA-MB-435 melanoma it was -91.8% (active); in the assay on SW-620 colon it was 4.71% (active); in the assay with MCF7 breast, -57% (active); in the assay on HCT-116 colon it was 0.984% (active). For the same molecule, the figures for the growth in the assay with HCC-2998 colon and in the assay with KM12 colon were -26.9% (active) and 13%, respectively.

Turning to `COC(=O)c1ccc(NC(=O)Nc2ccc(C(=O)OC)cc2)cc1`, the growth is 89% in the assay on T-47D breast; 99% with BT-549 breast; 109% in the assay on MDA-MB-435 melanoma; 112% in the assay with SW-620 colon; 96.1% with MCF7 breast; 95.3% in the assay on HCT-116 colon. The growth was 108% in the assay with HCC-2998 colon and 113% in the assay with KM12 colon.

`CN1CCN(C(=O)C(C)(C)c2ccc(C(=O)Nc3cn4cc(-c5ccncc5)ccc4n3)cc2)CC1`: the growth with T-47D breast was 3.75% (active); in the assay with BT-549 breast, 7.86% (active); in the assay on MDA-MB-435 melanoma, 14.2%; with SW-620 colon it was 11.1%; in the assay with MCF7 breast, -0.0814% (active); in the assay with HCT-116 colon, 5.31% (active). In addition, the growth with HCC-2998 colon was 13.9%; in the assay with KM12 colon, 7.82% (active).

`COc1ccc(C(=O)/C=C/c2ccc(Cl)cc2)cc1S(=O)(=O)Nc1c(N)nc(SC)[nH]c1=O`: the growth was 62.5% in the assay on T-47D breast; 60.5% with BT-549 breast; 80% with MDA-MB-435 melanoma; 7.52% (active) in the assay on SW-620 colon; 18.8% in the assay on MCF7 breast; 11.4% with HCT-116 colon. Further, the growth with HCC-2998 colon was 90.8%; in the assay on KM12 colon, 12.8%.

For `CN(C)S(=O)(=O)Oc1ccc(-c2sc3cc(OS(=O)(=O)N(C)C)ccc3c2C(=O)c2ccc(OCCN3CCCCC3)cc2)cc1`, the growth with T-47D breast is 44.8%; in the assay on BT-549 breast, 79.6%; with MDA-MB-435 melanoma, 78.6%; in the assay with SW-620 colon it was 30.5%; in the assay on MCF7 breast it was 26.4%; in the assay with HCT-116 colon it was 40.8%. Further, the growth is 89.2% with HCC-2998 colon and 73.7% in the assay on KM12 colon.

Regarding `NS(=O)(=O)c1ccc(C(=O)NN2C(=O)c3c(Br)c(Br)c(Br)c(Br)c3C2=O)cc1`, the growth is 83.1% in the assay with T-47D breast; 106% in the assay on BT-549 breast; 103% in the assay on MDA-MB-435 melanoma; 101% in the assay on SW-620 colon; 81.4% with MCF7 breast; 99.7% in the assay on HCT-116 colon. The growth in the assay with HCC-2998 colon is 111%; with KM12 colon, 97.5%.

As for `COc1cnc2c(c1)C(=O)c1c-2n(CCCCl)c(=O)c2ccncc12`, the growth in the assay on T-47D breast is 28.9%; in the assay on BT-549 breast, 56.8%; in the assay with MDA-MB-435 melanoma, 79.2%; in the assay on SW-620 colon, 36.3%; in the assay on MCF7 breast it was 17.9%; in the assay with HCT-116 colon, 40.4%. The growth in the assay on HCC-2998 colon was 75.6%; with KM12 colon, 67.8%.

Consider `CN1CCN(C(=O)[C@@]2(C)CC[C@]3(C)CC[C@]4(C)C(=CC[C@@H]5[C@@]6(C)CCC(=O)NC(C)(C)[C@@H]6CC[C@]54C)[C@@H]3C2)CC1`, for which the growth is 39.2% in the assay on T-47D breast; 45.9% in the assay on BT-549 breast; 46.1% in the assay with MDA-MB-435 melanoma; 19.7% in the assay on SW-620 colon; 45% in the assay with MCF7 breast; 21.8% in the assay on HCT-116 colon. Moreover, the growth is 49% in the assay with HCC-2998 colon and 46.8% in the assay on KM12 colon.

With `Cc1cn(-c2cc(NC(=O)c3cncc(C#Cc4c(N)ncc5ccc(F)cc45)c3)cc(C(F)(F)F)c2)cn1`, the growth is 65.8% with T-47D breast; 86.4% in the assay with BT-549 breast; 36.6% in the assay with MDA-MB-435 melanoma; 33.3% with SW-620 colon; 31.5% in the assay on MCF7 breast; 19.4% in the assay on HCT-116 colon. The values for the growth in the assay with HCC-2998 colon and in the assay on KM12 colon were 77.4% and 14.1%, respectively.

For `C#Cc1cccc(Nc2nc(C)nc3cc(NC(=O)CCl)ccc23)c1`, the growth in the assay with T-47D breast is -55.3% (active); with BT-549 breast, -71.2% (active); in the assay on MDA-MB-435 melanoma it was -51.1% (active); with SW-620 colon it was -63.6% (active); in the assay with MCF7 breast, -68% (active); in the assay on HCT-116 colon, -65.2% (active). The growth in the assay on HCC-2998 colon was -88.1% (active); in the assay on KM12 colon, -73.7% (active).

For `CC1=C2[C@@H](CC1)[C@]1(C)O[C@@](c3ccccc3)(C[C@H]1OC(=O)CO)[C@H]2OC(=O)/C=C/c1ccccc1`, the growth in the assay with T-47D breast was 65.2%; with BT-549 breast, 0.952% (active); with MDA-MB-435 melanoma, -80.7% (active); with SW-620 colon, 104%; in the assay with MCF7 breast it was 78.6%; in the assay on HCT-116 colon, 86.2%. Moreover, the growth was 93.2% in the assay with HCC-2998 colon and 88.4% in the assay with KM12 colon.

On to `CCN1C(=O)N(CC)C2C1NN=c1s/c(=C\c3ccc(C(F)(F)F)cc3)c(=O)n12` (stereo not given), for which the growth with T-47D breast was 64.7%; in the assay with BT-549 breast it was 9.68% (active); in the assay on MDA-MB-435 melanoma, -26.5% (active); with SW-620 colon it was 20.7%; with MCF7 breast it was 15.9%; in the assay on HCT-116 colon, 9.6% (active). The growth was 9.59% (active) with HCC-2998 colon and 15.2% in the assay with KM12 colon.

Consider `O=C1/C(=C/c2ccc(O)c(O)c2)COc2ccc(-c3ccccc3)cc21`, for which the growth in the assay with T-47D breast was 15.4%; in the assay with BT-549 breast, 31.7%; with MDA-MB-435 melanoma, -6.77% (active); in the assay with SW-620 colon, -38.3% (active); with MCF7 breast, 16%; in the assay with HCT-116 colon, 12.7%. In addition, the growth was -23% (active) with HCC-2998 colon and 19.6% with KM12 colon.

In the case of `Nc1c(C(=O)Nc2cccc(Cl)c2)sc2nc3c(cc12)CCCC3`, the growth in the assay on T-47D breast is 80.8%; with BT-549 breast it was 93.1%; in the assay with MDA-MB-435 melanoma it was 34.4%; in the assay with SW-620 colon, 92.3%; in the assay with MCF7 breast it was 71.6%; in the assay on HCT-116 colon, 91.6%. Also, the figures for the growth with HCC-2998 colon and with KM12 colon were 91.4% and 77.6%, respectively.

Regarding `COc1ccc(C(=O)Cn2c(C(=O)c3ccc(OC)cc3)nc3ccccc32)cc1`, the growth with T-47D breast was 29.9%; in the assay on BT-549 breast, 31%; with MDA-MB-435 melanoma, -50% (active); with SW-620 colon, 9.77% (active); in the assay with MCF7 breast, 16%; with HCT-116 colon, 12.2%. Further, the growth with HCC-2998 colon is 21.5%; with KM12 colon it was 24.8%.
